Data reported in PubChem BioAssay (NCI).
This is part of a sample that, as a whole, favours compounds with a hit. Of some 83,000 tested, about 20% had one in any assay.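 Single-dose data. Exposure time 48 hours. Values below 10 considered active.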 Unmarked numbers belong to inactive results. Activity calls are given as the source filed them.

Columns and labels:
Test in all cases: NCI-60 one-dose screen, 48 h (100 = growth as untreated, 0 = no growth, -100 = all killed)
NCI-H23 lung = conditions: 10 µM unless noted
NCI-H226 lung = conditions: 10 µM unless noted
NCI-H322M lung = conditions: 10 µM unless noted
HOP-92 NSCLC = conditions: 10 µM
NCI-H522 lung = conditions: 10 µM
A549/ATCC NSCLC = conditions: 10 µM unless noted
786-0 renal = conditions: 10 µM unless noted
DU-145 prostate = conditions: 10 µM unless noted
K-562 leukemia = conditions: 10 µM unless noted
MALME-3M melanoma = conditions: 10 µM unless noted
MDA-MB-231 breast = conditions: 10 µM unless noted
RXF 393 renal = conditions: 10 µM unless noted
SF-268 CNS = conditions: 10 µM unless noted
SF-295 CNS = conditions: 10 µM unless noted
SF-539 CNS = conditions: 10 µM unless noted
UACC-257 melanoma = conditions: 10 µM unless noted
M14 melanoma = conditions: 10 µM unless noted
COLO 205 colon = conditions: 10 µM unless noted

Row | SMILES | growth (NCI-H23 lung) [%] | growth (NCI-H226 lung) [%] | growth (NCI-H322M lung) [%] | growth (HOP-92 NSCLC) [%] | growth (NCI-H522 lung) | growth (A549/ATCC NSCLC) [%] | growth (786-0 renal) [%] | growth (DU-145 prostate) [%] | growth (K-562 leukemia) [%] | growth (MALME-3M melanoma) | growth (MDA-MB-231 breast) [%] | growth (RXF 393 renal) [%] | growth (SF-268 CNS) [%] | growth (SF-295 CNS) [%] | growth (SF-539 CNS) [%] | growth (UACC-257 melanoma) [%] | growth (M14 melanoma) [%] | growth (COLO 205 colon) [%]
1 | CC1=NN(c2cccc(Cl)c2)C(=O)/C1=C\c1cn(-c2nc(N3CCOCC3)nc(N3CCOCC3)n2)c2ccccc12 | 100 | 99.8 | 91.9 | 90.6 | 88.9% | 99.2 | 102 | 106 | 114 | 104% | 112 | 115 | 95.4 | 105 | 109 | 106 | 103 | 
2 | COc1ccc(C2C3(C#N)C(N)=NC(=C(C#N)C#N)C23C#N)cc1OC (stereo unspecified) | 104 | 109 | 111 | 76.8 | 107% | 107 | 99.5 | 102 | 97.1 | 112% | 93.2 | 96.8 | 121 | 108 | 94.2 | 102 |  | 123
3 | CCCCCCCCCCN1CC2CCCCC2C1 (stereo unspecified) | 82.2 | 76 | 99.7 | 56.4 | 67.1% | 97.3 | 86.6 | 69 | 24.4 | 108% | 34.1 | 77.7 | 72.2 | 85.1 | 85.1 | 87.2 | 73.3 | 61
4 | CC(=O)Nc1ccc(CC#N)cc1Br | 110 | 96.4 | 105 | 94 | 92.9% | 103 | 101 | 107 | 111 | 101% | 112 |  | 106 | 105 | 103 | 103 | 105 | 109
5 | Cc1ccnc2c(NC(C)CCCN)cc(O)c(O)c12 (stereo unspecified) | 40.4 | 111 | 75.3 | 47.6 | 12.6% | 94.7 | 95.1 | 80.3 | 80.3 | 123% | 75.2 | 96.2 | 108 | 104 | 79.8 | 97.2 |  | 77.8
6 | COc1ccc(-c2nc(N)n(C(=S)Nc3ccccc3)n2)cc1 | 92.2 | 92.6 | 101 | 85.8 | 88.5% | 102 | 105 | 108 | 95 | 89.5% | 93.9 | 103 | 96.3 | 91.2 | 97.1 | 105 | 98.8 | 105
7 | CCCC(=O)Nc1ccccc1C(=O)O | 86.6 | 101 | 107 |  | 90.7% | 94.3 | 112 | 97.6 | 104 | 106% | 123 | 93.7 | 92.4 | 93.9 | 102 | 85.2 | 98.6 | 97
8 | Cc1nc(NC(=O)NC2CCCCC2)sc1C(=O)NN | 101 | 103 | 101 |  | 0.452% (active) | 102 | 113 | 109 | 154 | -7.04% (active) | 97.9 | 112 | 101 | 103 | 113 | 101 | 94.9 | 119
9 | COc1ccc(NC(=O)/C=C(C)/C=C/C=C(C)/C=C/C2=C(C)CCCC2(C)C)cc1 | 93.4 | 78.2 | 90.8 | 62 | 51.7% | 39.9 |  | 101 | 46.7 | 68.1% | 38.3 | 79.4 | 81.4 | 80 | 32.8 | 87.4 |  | 33
10 | Cc1ccc(C(=O)NN)cc1 | 101 | 109 | 127 |  | 102% |  | 106 |  | 91.6 | 117% |  | 103 |  | 111 | 114 |  | 113 | 115
